Experimental findings from PubChem BioAssay (NCATS) are described below.

Inconclusive results are not listed. Values without a mark were called inactive. The call rests on the fitted dose curve; in most records, active means well fitted inhibition curve with a large enough effect; inconclusive means small, poorly fitted or top-dose-only effect; inactive means flat fitted curve, though single readings scatter.
On the % scale 0 is the no-effect control and ±100 the full control effect.

In the experiment the test system is KB-3-1. In words: Cytotoxic Profiling of Annotated Libraries Using Quantitative High-Throughput Screening (AID 1296008). Further: nearly all actives have a fitted effect of over 60% in size. Particulars: Five cell lines viability, CellTiter-Glo ATP luminescence, 48-72 h, active compounds read low. The text has this:
Cell-based phenotypic screening is a commonly used approach to discover biological pathways, novel drug targets, chemical probes and high-quality hit-to-lead molecules. Many hits identified from high-throughput screening campaign are ruled out through a series of follow-up potency, selectivity/specificity, and cytotoxicity assays. Prioritization of molecules with little or no cytotoxicity for a more in-depth downstream evaluation influence the future direction of projects, so cytotoxicity profiling of the screening libraries at early stage is essential for increasing the likelihood of candidate success. […] For the annotated library, we also examined the primary targets and mechanistic pathways regularly associated with cell death. To our knowledge, this is the first study to use high-throughput screening to profile large libraries for cytotoxicity assessment in both normal and cancer cell lines. In summary, the results generated here constitutes a valuable resource for the scientific community and provides insight on identifying cytotoxic compounds with particular mechanisms of action, and prioritizing compounds with suitable cytotoxicity profile for further evaluation.
A pintool (Kalypsys) was used to transfer 23 nL of compound solution to the 1536-well assay plates. After 48 or 72 hr incubation at 37 degree Celsius, 5% CO2 and 95% humidity, 2.5 uL of CellTiter-Glo (Promega) was dispensed into each well using a dispenser (Aspect Automation, St. Paul, MN) with solenoid valves (Lee Valves, Westbrook CT). Plates were left at room temperature for 10 min before imaging the ATP-coupled luminescence using a ViewLux microplate imager (PerkinElmer, Waltham, MA).
On to `O=C(O)Cc1cn(-c2ccccc2)nc1-c1ccc(Cl)cc1`, for which the max response is 2.82%. The same measure for `C[n+]1ccccc1/C=N/O`: -1.46%; for `CCCNC(C)(C)COC(=O)c1ccccc1`: 0.448%; for `CCCC(O)C(CC)CO` (stereo not given): 9.23%. The same measure for `O=C(O)c1ccc(OCCCOc2ccc(C(=O)O)cc2)cc1`: 3.43%. The same measure for `Cc1c(Cn2ccnc2)c2ccccc2n1CCC(=O)O`: -18.7%.

With `COc1ccc(O)cc1`, the max response was -0.988%.

Take `CO[C@@]1(NC(=O)C(C(=O)O)c2ccc(O)cc2)C(=O)N2C(C(=O)O)=C(CSc3nnnn3C)CO[C@@H]21` (stereo not given in full): the max response is 4.1%. The same measure for `COc1ccccc1OCC(O)CO` (stereo not given): 4.34%. Under `O=C(O)CCCc1ccccc1` stands 18.7%; under `NNC(=O)CP(=O)(c1ccccc1)c1ccccc1`, -1.94%; under `CCN(CC)S(=O)(=O)c1ccc(C(=O)O)cc1`, 7.96%. `Cc1cc(=O)[nH]c(=S)[nH]1`: the max response was -0.427%. Under `CC(C)=CCC/C(C)=C/CO` stands 8.27%; under `CC[C@]12CCCN3CCc4c(n(c5ccccc45)[C@@](O)(C(=O)OC)C1)[C@@H]32`, 3.99%; under `Cc1c(C(=O)NCCO)[n+](=O)c2ccccc2n1[O-]`, -16.8%. Under `CCCCCCCCCCC(CO)CCCCCCCC` (stereo not given) stands 12.2%; under `O=C(O)CCC(=O)O`, 7.68%; under `CC(=O)NCc1c(I)c(NC(C)=O)c(I)c(C(=O)O)c1I`, 5.09%.

For `NS(=O)(=O)c1ccc(C(=O)O)cc1`, the max response is 9.5%. Under `COc1ccc(C(=O)N2CCN(CC(=O)N3CCOCC3)CC2)cc1` stands 5.06%; under `CN1CCN(C(=O)C2CCCCC2)CC1`, -4.36%; under `CC(C)(C)NCC(O)COc1cccc2c1CCC(=O)N2` (stereo not given), 7.08%. The same measure for `CC(=O)N[C@@H](Cc1ccc(O)cc1)C(=O)O`: -4.16%; for `C[C@@H]1O[C@@H](OC[C@H]2O[C@@H](Oc3c(-c4ccc(O)c(O)c4)oc4cc(O)cc(O)c4c3=O)[C@H](O)[C@@H](O)[C@@H]2O)[C@H](O)[C@H](O)[C@H]1O`: 16.6%; for `CCCCCOC(=O)Nc1nc(=O)n([C@@H]2O[C@H](C)[C@@H](O)[C@H]2O)cc1F`: -8.69%. Take `CC(=O)Oc1cccc(C)c1`: the max response is -6.53%. Under `O=C(O)COC(=O)Cc1ccccc1Nc1c(Cl)cccc1Cl` stands 5.03%; under `NC(=O)NC1NC(=O)NC1=O` (stereo not given), -5.62%. Under `O=C(NCC(O)CO)c1c(I)c(C(=O)NCC(O)CO)c(I)c(N(CCO)C(=O)CO)c1I` (stereo not given) stands 27.3%. Under `Nc1ccc(C(=O)Oc2ccccc2)c(O)c1` stands -4.49%; under `CCN(CC)CCOC(=O)C(c1ccccc1)c1ccccc1`, 0.686%. Take `CC(C)(C)C(=O)OCOC(=O)[C@@H]1N2C(=O)[C@@H](NC(=O)[C@H](N)c3ccccc3)[C@H]2SC1(C)C`: the max response was -7.55%.

As for `c1ccc2[nH]ccc2c1`, the max response is -2.84%. Under `O[C@@H]1CO[C@H]2[C@@H]1OC[C@@H]2O` stands 6.79%; under `CN1CC(=O)NC1=N`, 3.48%; under `CCOC(N)=O`, -7.14%. Under `CCOc1ccccc1O[C@H](c1ccccc1)[C@H]1CNCCO1` stands 2.06%. As for `C=CCN1C[C@H](C(=O)N(CCCN(C)C)C(=O)NCC)C[C@@H]2c3cccc4[nH]cc(c34)C[C@H]21`, the max response is 6.36%. The same measure for `CN1C[C@@H]2C[C@H]1CN2c1cc2c(cc1F)c(=O)c(C(=O)O)cn2C1CC1`: -8.4%.
